This is a sample that favours compounds with a hit; in the whole collection about 4.6% have one here.
Tau FP inhib: tau fibrillization inhibition (FP); Potency, µM (highest dose often 57.7 µM), inactives show top-dose activity, negative = inhibition, most hits filed as inhibitors; K18 P301L tau heparin fibrillization, Alexa594 FP, 6 h; P10636; 0.39% of 280,000 active; further: potency means the concentration at half of the fitted maximal effect; nearly all actives have a fitted effect of over 55% in size
Target sequence (P10636 561-689 P618L limits assumed): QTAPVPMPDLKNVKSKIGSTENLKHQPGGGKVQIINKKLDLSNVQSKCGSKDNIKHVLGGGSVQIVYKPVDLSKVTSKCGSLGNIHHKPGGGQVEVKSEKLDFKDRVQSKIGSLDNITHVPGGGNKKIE
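FP of Alexa 594-tau after heparin (20 uM) induction. Substrate: human K18 P301L, 15 uM unlabeled, 0.24 uM labeled. Buffer 100 mM sodium acetate pH 7. 6 hr, 37 C.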
TexasRed fluor: Texas Red fluorescence interference in TRb-SRC2 counter-screen | AID 1479 | TRb/SRC2 Texas Red total fluorescence interference | 0.29% of 280,000 active | Potency, µM (highest dose often 106 µM), for the others: at the top dose fluorescence change, negative = quenching; active means well fitted curve in either direction with a large enough effect; inconclusive means small, poorly fitted or top-dose-only effect; further: potency means the concentration at half of the fitted maximal effect
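Flags fluorescent or light-absorbing compounds by total fluorescence, S + 2P, at 555 nm excitation and 632 nm emission. Mixture: 20 nM Texas Red SRC2 peptide, 0.6 uM human TRb LBD, 1 uM T3, 5% DMSO; compound exposure 5 h at ambient temperature.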
TRb SRC2 PPI: inhibitors of human thyroid hormone receptor beta-SRC2 interaction; P10828; Potency, µM (top dose mostly 106 µM), for the others: top-dose activity change, negative = inhibition, usual class: inhibitors; AID 1469; TRbeta-SRC2 peptide binding, fluorescence polarization; receptor liganded with 1 µM T3; 0.065% of 280,000 active;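 further: potency means the concentration at half of the fitted maximal effect; plate controls were bound peptide for no effect and peptide without receptor for full effect; nearly all actives have a fitted effect of over 50% in size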
Target sequence (P10828 whole entry, looked up): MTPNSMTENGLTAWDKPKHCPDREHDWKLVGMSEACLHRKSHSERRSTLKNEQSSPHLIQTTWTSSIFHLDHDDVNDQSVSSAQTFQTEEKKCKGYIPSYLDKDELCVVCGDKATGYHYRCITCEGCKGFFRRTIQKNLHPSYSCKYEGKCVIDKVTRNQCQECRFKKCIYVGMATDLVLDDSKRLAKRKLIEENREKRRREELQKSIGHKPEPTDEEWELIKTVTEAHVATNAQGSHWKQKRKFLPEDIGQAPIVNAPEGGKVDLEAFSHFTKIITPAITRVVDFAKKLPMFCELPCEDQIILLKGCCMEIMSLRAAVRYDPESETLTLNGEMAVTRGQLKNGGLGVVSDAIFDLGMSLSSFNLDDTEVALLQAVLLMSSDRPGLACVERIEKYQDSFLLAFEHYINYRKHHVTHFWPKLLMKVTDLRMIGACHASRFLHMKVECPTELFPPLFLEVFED
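TRb LBD 0.6 uM + Texas Red SRC2 peptide 20 nM, 1 uM T3, Tris buffer w/ 5% DMSO; compound pinned, 5 h RT; FP read ex 555/em 632; normalized to unbound and bound controls.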
Tau fluor counter: counter-screen for tau fibril formation inhibitors; 0.93% of 280,000 active; tau K18 P301L Alexa594 fluorescence, heparin fibrillization; Potency, µM (titrated, usually from 57.7 µM), for inactives: at the top dose activity change, negative = decrease; further: potency means the concentration at half of the fitted maximal effect; nearly all actives have a fitted effect of over 55% in size
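Human K18 P301L tau (15 uM unlabeled plus 0.24 uM Alexa 594-labeled, final) in 100 mM sodium acetate pH 7 was mixed with compound and 20 uM heparin and incubated 6 hr at 37 C.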
PNC inhibitor: inhibitors of perinucleolar compartment assembly | 3.1% of 140,000 active | activity change (PNC), negative = inhibition, % at 10 µM | PC3M PTB-GFP, PNC prevalence imaging, 16 h; active compounds read low;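 active means readout at or below -70, meaning at least 70% loss of cells showing the perinucleolar compartment, a nuclear body marking cancer cells; inconclusive means readout between -30 and a set limit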;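 further: plate controls were DMSO wells for no effect and camptothecin positive control wells for full effect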
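Read-out is percentage of cells bearing a perinucleolar compartment, from automated 20x imaging of fixed, Hoechst-stained PC3M PTB-GFP cells. Cells were seeded 4 h, then exposed 16 h to compound (23 nl of library stock) in duplicate plates.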
Tau ThT inhib: inhibitors of human tau fibril formation, thioflavin T binding | P10636 | 2.1% of 270,000 active | Potency, µM (highest dose often 57.4 µM), inactives show at the highest dose activity, negative = inhibition, actives largely listed as inhibitors | recombinant tau K18 P301L (four-repeat tau fragment), heparin-induced fibrillization, ThT fluorescence | AID 1460; further: potency means the concentration at half of the fitted maximal effect; nearly all actives have a fitted effect of over 55% in size
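Tau K18 P301L fragment (15 uM unlabeled plus 0.24 uM Alexa 594-labeled) in 100 mM sodium acetate pH 7 with compound, fibrillization induced by 20 uM heparin for 6 hr at 37 C. Thioflavin T (30 uM) added, fluorescence read after 1 hr (ex 450, em 510 nm).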
Active calls of the source: *; [ ] = another dose, or the depositor's remark. Unless noted, the call rests on the fitted dose curve; in most records, active means well fitted curve in the direction sought with a large enough effect; inconclusive means small, poorly fitted or top-dose-only effect, or another doubt; inactive means no such curve, though single readings can be large; an effect the other way counts as inactive or inconclusive. Unless noted, on the % scale 0 is the no-effect control and ±100 the full control effect.

For CCC(=O)Nc1cc(-c2nn3c(C)nnc3s2)ccc1C the results were Tau FP inhib 4%, TexasRed fluor -5%, TRb SRC2 PPI -4%, Tau fluor counter 4%, PNC inhibitor -4 and Tau ThT inhib -11%.
Cc1ccc(C(=O)/C=C/c2ccc3c(c2)OCCO3)c(O)c1 was read as Tau FP inhib 7%, TexasRed fluor -1%, TRb SRC2 PPI 4%, Tau fluor counter -23% and Tau ThT inhib 6.3µM*.
`Cc1oc(C)c2c(=O)ccc3c(c12)OC(N)=C(C#N)C3c1ccc(F)cc1` (stereo not given) gave Tau FP inhib inconclusive, TexasRed fluor 1%, TRb SRC2 PPI 9%, Tau fluor counter inconclusive, PNC inhibitor inconclusive and Tau ThT inhib 25µM*.
`O=C(CC(SCCO)c1ccc2c(c1)OCO2)c1cccs1` (stereo not given) gave Tau FP inhib 10%, TexasRed fluor -9%, TRb SRC2 PPI 5%, Tau fluor counter -4%, PNC inhibitor -112* and Tau ThT inhib inconclusive.
For O=C(OCC(=O)c1ccc[nH]1)c1ccccc1 the results were Tau FP inhib 1%, TexasRed fluor -1%, TRb SRC2 PPI -6%, Tau fluor counter -11% and Tau ThT inhib -8%.
`O=C(NCC1COc2ccccc2O1)C1CCN(S(=O)(=O)c2cccc3nsnc23)CC1` (stereo not given) gave Tau FP inhib -3%, TexasRed fluor -1%, TRb SRC2 PPI 9%, Tau fluor counter -15%, PNC inhibitor -85* and Tau ThT inhib -13%.
For COCCn1c(-c2ccccc2)nc2oc3ccccc3c(=O)c2c1=O the results were Tau FP inhib -1%, TexasRed fluor 0%, TRb SRC2 PPI 3%, Tau fluor counter -3%, PNC inhibitor 4 and Tau ThT inhib -3%.
Cc1cccc(-n2[nH]c3c4c(ccc3c2=O)C(=O)c2ccccc2C4=O)c1 was read as Tau FP inhib 10%, TexasRed fluor -8%, TRb SRC2 PPI -6%, Tau fluor counter inconclusive, PNC inhibitor inconclusive and Tau ThT inhib inconclusive.
`COc1ccc(-c2csc(NC(=O)c3ccccc3NS(=O)(=O)c3ccc(F)c(F)c3)n2)cc1` gave Tau FP inhib inconclusive, TexasRed fluor -19%, TRb SRC2 PPI 11%, Tau fluor counter inconclusive and Tau ThT inhib 22µM*.
CC[n+]1c(/C=C/Nc2ccccc2)oc2ccc(OC)cc21 was read as Tau FP inhib -7%, TexasRed fluor -2%, TRb SRC2 PPI 1%, Tau fluor counter -15% and Tau ThT inhib inconclusive.
For CCOc1ccc(CN(C(=O)c2cc3ccccc3oc2=O)C2CC2)cc1 the results were Tau FP inhib 5%, TexasRed fluor -9%, TRb SRC2 PPI -2%, Tau fluor counter -4%, PNC inhibitor -100* and Tau ThT inhib -7%.
OC[C@@H]1O[C@@H](n2cnc3c(NC4CCCC4)ncnc32)[C@H](O)[C@H]1O was read as Tau FP inhib 2%, TexasRed fluor -1%, TRb SRC2 PPI -6%, Tau fluor counter -2% and Tau ThT inhib -6%.
Screening Cc1ccccc1N=Nc1ccc(N=Nc2c(O)ccc3ccccc23)c(C)c1 returned TexasRed fluor 0% and TRb SRC2 PPI -1%.
For O=[N+]([O-])c1ccc(-c2cc(-c3ccc(Cl)cc3)n[nH]2)cc1 the results were Tau FP inhib 6%, TexasRed fluor 1%, TRb SRC2 PPI 2%, Tau fluor counter inconclusive, PNC inhibitor 0 and Tau ThT inhib 1.1µM*.
CCC(=O)OC1(C)C(=O)C2=COC(c3ccc(OC)cc3)=CC2=C(Br)C1=O (stereo not given) was read as Tau FP inhib -7%, TexasRed fluor -1%, TRb SRC2 PPI 3%, Tau fluor counter -11% and Tau ThT inhib 16µM*.
For O=C(CSc1ncc(S(=O)(=O)c2ccc(Cl)cc2)c(=O)[nH]1)Nc1cccc(C(F)(F)F)c1 the results were Tau FP inhib -2%, TexasRed fluor 0%, TRb SRC2 PPI 5%, Tau fluor counter -13% and Tau ThT inhib -6%.
For COc1ccc2c(c1OC)C(=O)N1c3ccccc3N=C(c3ccc([N+](=O)[O-])cc3)CC21 (stereo not given) the results were Tau FP inhib inconclusive, TexasRed fluor -67%, TRb SRC2 PPI -12%, Tau fluor counter -26%, PNC inhibitor 41 and Tau ThT inhib 20µM*.
`O=C(NCc1cccs1)c1ccc([N+](=O)[O-])cc1` gave Tau FP inhib 10%, TexasRed fluor 0.1µM*[quencher], TRb SRC2 PPI inconclusive, Tau fluor counter -10%, PNC inhibitor 79 and Tau ThT inhib -12%.
O=C(CC(C(=O)O)c1ccc(Cl)cc1)c1ccccc1 (stereo not given) was read as Tau FP inhib 7%, TexasRed fluor -2%, TRb SRC2 PPI 4%, Tau fluor counter -3% and Tau ThT inhib -12%.
For CC(=O)Nc1ccc(S(=O)(=O)Nc2ccc(Cl)nn2)cc1 the results were Tau FP inhib 0%, TexasRed fluor 0%, TRb SRC2 PPI 3%, Tau fluor counter -1%, PNC inhibitor 15 and Tau ThT inhib 0%.
Screening CN(C)c1nc(OCCNC(=O)Nc2ccccc2)nc(N(C)C)n1 returned Tau FP inhib 6%, TexasRed fluor -3%, TRb SRC2 PPI -11%, Tau fluor counter -2%, PNC inhibitor -3 and Tau ThT inhib -1%.
O=C(O)c1cccc(Cn2cc(Cl)cn2)c1 was read as Tau FP inhib 2%, TexasRed fluor 2%, TRb SRC2 PPI -7%, Tau fluor counter 6%, PNC inhibitor 12 and Tau ThT inhib 13%.
`CCCc1ccc(OCc2nc(-c3ccc(NC(=O)c4cccs4)cc3)no2)cc1` gave Tau FP inhib 14%, TexasRed fluor 2%, TRb SRC2 PPI 1%, Tau fluor counter 11%, PNC inhibitor -91* and Tau ThT inhib 2%.
`O=C1NC(=Nc2ccc(O)cc2)S/C1=C\C=C\c1ccco1` gave Tau FP inhib inconclusive, TexasRed fluor -13%, TRb SRC2 PPI 1%, Tau fluor counter inconclusive and Tau ThT inhib 1.6µM*.
`O=C(CN1C(=O)S/C(=C/c2cccs2)C1=O)N1CCOCC1` gave Tau FP inhib -1%, TexasRed fluor 0%, TRb SRC2 PPI 6%, Tau fluor counter -7%, PNC inhibitor 6 and Tau ThT inhib -8%.
`O=C(NC1CC2CCC1C2)C1COc2ccccc2O1` (stereo not given) gave Tau FP inhib -7%, TexasRed fluor 0%, TRb SRC2 PPI -5%, Tau fluor counter -3%, PNC inhibitor -86* and Tau ThT inhib 4%.

Screens: PubChem, National Center for Advancing Translational Sciences (NCATS)
